Rpn11 inh – blocks the human proteasome subunit Rpn11. O00487. human 26S proteasome, Ub4-pepOG fluorescence polarization; 20S core pre-blocked with epoxomicin. calls only at 20 µM. hit rate 0.59% among 360,000;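 active means inhibition at 20 µM, scaled to each plate's controls, above about 33%, limit read from the data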
PKA-R2B activ – activates the human PKA-R2B holoenzyme complex. P22694+P31323. PKA-R2B holoenzyme dissociation, Cy5-IP20 fluorescence polarization; R2B truncated from residue 108, S112A mutant; 0% DMSO only, 100% 113 µM cGMP. activation, % at 11.4 µM. hit rate 0.079% among 340,000. AID 504700;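 active means activation above a cutoff set at the mean over all compounds plus 3 SD, cut at about 18% in these data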;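 further: higher means more holoenzyme dissociation and a rise in polarization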
PKA-R1A activ – activators of PKA-R1A complex; PKA-R1A dissociation, Cy5-IP20 fluorescence polarization; scaled: DMSO 0%, 113 µM cGMP 100%; activation, % at 11.4 µM; hit rate 0.083% among 340,000;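 active means percent activation above the mean of all tested compounds plus 3 SD, cut at about 19% in these data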;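 further: higher means more PKAc released from R1A so a rise in polarization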
Neddyl block – inhibitors of human cullin neddylation; P61081+Q13564; TR-FRET cullin neddylation, biochemical; inhibition, % at 25 µM; hit rate 0.58% among 360,000; AID 651699; in the data active means inhibition above about 36%
Rpn11 confirm – Rpn11 inhibition confirmation, single concentration. shares compounds with Rpn11 inh. hit rate 29% among 1,900. inhibition, % at 20 µM. purified human 26S proteasome, Ub4-pepOG fluorescence polarization; proteasome pretreated with epoxomicin
MMP-2 counter – counter-screen for RPN11 inhibitors: inhibition of human MMP-2; shares compounds with Rpn11 inh; hit rate 4% among 1,900; recombinant MMP-2, FRET peptide cleavage fluorescence; inhibition, % at 20 µM;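 further: human MMP-2 activated beforehand with APMA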
Thrombin FP – counter-screen for RPN11 inhibitors: inhibition of bovine thrombin; bovine thrombin cleavage of Ub4-pepOG, fluorescence polarization; inhibition, % at 20 µM; hit rate 13% among 1,900; AID 602333; shares compounds with Rpn11 inh;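 active means mean inhibition at least 40% at 20 µM, or signal 3 deviations below plate average, so some actives read negative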;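 further: plate controls were thrombin with DMSO for no effect and buffer wells lacking thrombin for full effect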
Target sequence (P00735 whole entry, looked up): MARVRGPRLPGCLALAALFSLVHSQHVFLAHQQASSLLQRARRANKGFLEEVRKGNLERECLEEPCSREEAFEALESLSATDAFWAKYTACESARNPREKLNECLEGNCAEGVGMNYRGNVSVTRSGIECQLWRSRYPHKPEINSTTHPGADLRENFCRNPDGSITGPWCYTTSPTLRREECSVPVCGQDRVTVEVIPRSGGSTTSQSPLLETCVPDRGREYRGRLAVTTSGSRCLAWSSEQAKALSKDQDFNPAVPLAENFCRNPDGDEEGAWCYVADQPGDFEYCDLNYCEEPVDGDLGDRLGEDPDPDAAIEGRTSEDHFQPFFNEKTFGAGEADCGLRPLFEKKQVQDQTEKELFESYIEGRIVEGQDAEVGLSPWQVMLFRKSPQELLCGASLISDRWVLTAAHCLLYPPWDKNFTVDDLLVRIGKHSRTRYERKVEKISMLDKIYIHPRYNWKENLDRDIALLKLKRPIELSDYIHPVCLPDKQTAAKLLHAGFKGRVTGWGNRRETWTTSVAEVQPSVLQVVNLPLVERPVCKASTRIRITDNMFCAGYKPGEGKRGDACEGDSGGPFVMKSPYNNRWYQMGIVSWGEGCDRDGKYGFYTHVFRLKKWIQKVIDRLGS
The depositor's hits bear a star; i = inactive; x = no result given; + = active, no number. Shown are actives, neighbours in structure and some others; about 1.3% of the full set was active somewhere. Unless noted, no stated cut-off is given here; in the data, active means inhibition above about 40%; inactive means the rest.

SMILES	Rpn11 inh	PKA-R2B activ	PKA-R1A activ	Neddyl block	Rpn11 confirm	MMP-2 counter	Thrombin FP
CCN(CC)S(=O)(=O)c1ccc(C)c(C)c1	i	-4	-15	-2	x	x	x
CCc1nc2oc3cc(OC)ccc3c(=O)c2c(=O)n1Cc1ccco1	+	-4	4	-7	-8	6	19
Cc1ccc(NC(=O)CSc2nnc(-c3ccccn3)n2N)c(Br)c1	i	x	x	5	x	x	x
Cc1nc(-c2ccc(C(=O)Nc3ccc(F)cc3)cc2)cs1	+	-14	0	4	24	-11	-8
Cc1ccc(C(=O)Nc2sc3c(c2C(=O)O)CCCC3)o1	i	-7	-16	51*	x	x	x
COc1cc([N+](=O)[O-])cc(/C=N/NC(=O)c2ccc(C)nc2)c1O	i	-11	6	-56	x	x	x
Cc1cccc(NC(=O)/C(=C\c2ccco2)NC(=O)c2cccs2)c1	+	0	6	9	4	-5	7
Cc1ccc(NC(=O)C2CCN(S(=O)(=O)c3ccc4c(c3)OCCO4)CC2)nc1	i	-5	-13	8	x	x	x
Cc1nn(C(=O)c2nn(C)cc2[N+](=O)[O-])c(C)c1Br	i	5	3	3	x	x	x
COc1ccc(NC(=O)CCn2c(=S)[nH]c3ccccc3c2=O)cc1Cl	+	-1	-9	-52	63*	34	-12
O=C(COC(=O)Cc1c(F)cccc1Cl)NCc1ccc2c(c1)OCO2	i	-1	-8	5	x	x	x
CCOc1ccc(NS(=O)(=O)c2ccc(C(=O)N3CCCC(C)C3)cc2)cc1 (stereo not drawn)	i	4	-12	8	x	x	x
COc1ccc(CC(=O)Nc2ccc(-c3noc(-c4ccc(Cl)cc4)n3)cc2)cc1	+	-8	0	-5	-1	-29	-16
O=C(NCCCN1CCOCC1)c1ccc2ccccc2c1	i	-11	-6	7	x	x	x
O=C(NCc1n[nH]c(=S)n1-c1ccc(F)cc1)c1ccc(S(=O)(=O)N2CCOCC2)cc1	+	-4	-1	9	-5	53*	-10
O=C(NCc1ccco1)c1ccccc1SCC(=O)N1CCCC1	i	-14	-12	-10	x	x	x
COc1ccccc1NC(=O)C1=C(C)Nc2ncnn2C1c1cccs1 (stereo not drawn)	+	-2	6	0	-11	-6	-12
COc1ccccc1-c1csc(-n2ncc(C#N)c2N)n1	+	1	-6	-12	45*	50*	-16
CN1CCN(/N=C/c2ccc(-c3ccc([N+](=O)[O-])cc3Cl)o2)CC1	+	-3	1	-58	14	-30	9
Cc1ccccc1-c1cc2nc(Oc3ccc4c(c3)OCO4)n(C)c(=O)c2s1	i	x	x	-454	x	x	x
Cc1cccc(CNC(=O)c2ccccc2N)c1	+	-9	-4	x	-7	-5	-7
CC1(C)CC(=O)C2=C(C1)c1c(ccc3ccccc13)NC2c1ccc(OCC(=O)O)cc1 (stereo not drawn)	i	5	8	x	x	x	x
COc1ccc(NC(=O)CC(=O)Nc2ccc(OC)cc2OC)c(OC)c1	+	8	12	0	1	-15	-17
N#CCC(=O)c1ccccc1Oc1ccc(Cl)cc1	+	-12	-6	2	10	18	12
COCCCNC(=O)/C(C#N)=c1\s/c(=C\c2ccccc2OC(F)F)c(=O)n1CCCOC	x	-18	-3	6	x	x	x
SMILES	Rpn11 inh	PKA-R2B activ	PKA-R1A activ	Neddyl block	Rpn11 confirm	MMP-2 counter	Thrombin FP
CCOC(=O)CC(=O)CSc1ccc2nnc(-c3cccc(F)c3)n2n1	i	-19	-5	38	x	x	x
O=C(N/N=C/c1ccncc1)c1nc2ccccc2c(=O)[nH]1	i	0	-7	-25	x	x	x
CCOC(=O)c1cocc1C(=O)O	i	3	-8	-5	x	x	x
NCCCC[C@@H]1NC(=O)c2cc([N+](=O)[O-])cc(I)c2SC[C@@H](C(N)=O)NC(=O)[C@H](Cc2ccc(O)cc2)NC1=O	+	-3	4	-45	11	-4	-44
CC(=O)c1c(C)[nH]c(C(=O)OCC(=O)c2ccc(C)s2)c1C	i	-2	-12	-56	x	x	x
CCN1CCN(c2nc3c(c(=O)[nH]c(=O)n3C)n2CCSc2nc3ccccc3s2)CC1	i	2	-6	-2	x	x	x
CCN(CC)S(=O)(=O)c1cc(C)ccc1SC	+	-16	2	10	-3	-21	2
Cc1ccc(C(=O)O)cc1NC(=S)NC(=O)c1ccc(-c2ccc(Cl)cc2)o1	+	9	14	-40	13	45*	-23
CCOC(=O)NC(=O)/C(C#N)=C/c1ccc(N(C)C)cc1	+	x	x	-25	117*	-28	98*
COC(=O)c1c(SCC(=O)NC2CCCCC2)[nH]c2ccccc2c1=O	+	-5	-7	1	9	-35	6
COc1ccc(C)cc1NC(=O)CN(C)S(=O)(=O)c1ccc2c(c1)CC(C)N2C(C)=O (stereo not drawn)	i	5	5	8	x	x	x
Cc1nc2ccccn2c1-c1csc(NCc2ccco2)n1	+	8	1	19	-10	34	-20
COc1ccc(C)cc1S(=O)(=O)Nc1ccc2c(c1)OCO2	i	2	-10	-6	x	x	x
Cc1ccc2nc3sc(C(=O)N4CCOCC4)c(N)c3cc2c1	i	-4	4	-1	x	x	x
CS(=O)(=O)Nc1ccccc1C(=O)NCCSCc1ccccc1	i	2	9	x	x	x	x
CCC(C)NC(=O)c1ccc2nc(-c3ccc(OC)c(OC)c3)c(-c3ccc(OC)c(OC)c3)nc2c1 (stereo not drawn)	i	-7	-15	-232	x	x	x
COc1cc2cc3c(N)c(C(=O)NCc4ccco4)sc3nc2cc1OC	i	1	-16	-11	x	x	x
CC(C)(C)c1ccc(/C=N/N2C(=O)CSC2=S)cc1	+	-2	-1	8	18	38	14
O=C(O)C(c1ccccc1)N1C(=O)/C(=C\c2ccc(O)c(O)c2)SC1=S (stereo not drawn)	+	1	0	-57	61*	31	48*
CC1CCN(c2ccc3c(c2)S(=O)(=O)c2cccc(C(=O)NC4CCCCC4)c2C3=O)CC1	+	2	1	-29	44*	-28	31

Source: PubChem
